Measured values as given in PubChem BioAssay (EPA / NIEHS).
Records with an inconclusive call do not appear. The source holds several records for some structures; these can differ, active in one and inactive in another. Activity calls are given as the source filed them. Rule for the calls, unless noted: active = hit-call score of the fitted dose curve at least 0.9, where 1 is the maximum; inactive = score below 0.9.

Legend:
[1] = BSK_4H_Eotaxin3: BioMAP Diversity Plus: 4H Assay for Eotaxin 3 Biomarker Activity (AID 2283000); settings: primary human endothelial cells (HUVEC); actives raise or lower the signal;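 for outcome: CCL26 protein level quantified by ELISA in parallel with SRB cytotoxicity check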
Outline: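 ELISA quantitation of CCL26 (Eotaxin-3) protein from chemically dosed human vascular endothelial cells at 24 h; increases and decreases both scored relative to DMSO-treated baseline.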

[2] = read-out: Intercellular Adhesion Molecule 1 (ICAM1), ICAM1 (gene 3383); test: BSK_3C_ICAM1: BioMAP Diversity Plus: 3C Assay for Intercellular Adhesion Molecule 1 (ICAM1) Biomarker Activity (AID 2283003); settings: primary human endothelial cells (HUVEC); actives raise or lower the signal
Outline: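 Chemicals are dosed onto primary human umbilical vein endothelium (3C system). After 24 h, ICAM-1 is measured by ELISA, and responses are fitted bidirectionally relative to DMSO.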

[3] = read-out: Monokine induced gamma interferon (MIG), CXCL9 (gene 4283); test: BSK_3C_MIG: BioMAP Diversity Plus: 3C Assay for Monokine induced gamma interferon (MIG) Biomarker Activity (AID 2283021); settings: primary human endothelial cells (HUVEC); actives raise or lower the signal
Outline: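 Endothelial primary cells (human umbilical vein) are dosed with test chemical in the 3C system. MIG levels are measured by ELISA at 24 h and fitted in both directions relative to DMSO.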

[4] = read-out: Urokinase-type plasminogen activator receptor (uPAR), PLAUR (gene 5329); test: BSK_4H_uPAR: BioMAP Diversity Plus: 4H Assay for Urokinase-type plasminogen activator receptor (uPAR) Biomarker Activity (AID 2283030); settings: primary human endothelial cells (HUVEC); actives raise or lower the signal
Outline: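 Endpoint derived via bidirectional curve fitting against DMSO baseline; readout was ELISA detection of uPAR on umbilical vein endothelial cells at 24 h post-treatment, with SRB-stained parallel cultures assessing cytotoxicity.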

[5] = read-out: Monokine induced gamma interferon (MIG), CXCL9 (gene 4283); test: BSK_BE3C_MIG: BioMAP Diversity Plus: BE3C Assay for Monokine induced gamma interferon (MIG) Biomarker Activity (AID 2283035); settings: primary human bronchial epithelial cells; actives raise or lower the signal;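 note: MIG protein measured by ELISA in BE3C cultures after 24 h of dosing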
Outline: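 Dose cells (human primary bronchial epithelial), incubate 24 h, quantify MIG by ELISA, then fit concentration–response in both directions relative to DMSO control.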

[6] = read-out: Plasminogen activator inhibitor-1 (PAI1), SERPINE1 (gene 5054); test: BSK_BE3C_PAI1: BioMAP Diversity Plus: BE3C Assay for Plasminogen activator inhibitor-1 (PAI1) Biomarker Activity (AID 2283037); settings: primary human bronchial epithelial cells; actives raise or lower the signal
Outline: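 Values derive from bidirectional fitting against DMSO baseline of PAI-1 levels, measured by ELISA in human bronchial epithelial cells 24 h after compound addition.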

[7] = read-out: urokinase plasminogen activator (uPA), PLAU (gene 5328); test: BSK_BE3C_uPA: BioMAP Diversity Plus: BE3C Assay for urokinase plasminogen activator (uPA) Biomarker Activity (AID 2283038); settings: primary human bronchial epithelial cells; actives raise or lower the signal;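 note: uPA protein level quantified by ELISA in cell cultures; uPA read one day after compound addition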
Outline: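 Using confluent primary human lung bronchial epithelial cultures, we dosed chemicals, waited 24 h, then ran a uPA ELISA, fitting bidirectionally against DMSO.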

[8] = read-out: Tissue plasminogen activator (tPA), PLAT (gene 5327); test: BSK_BE3C_tPA: BioMAP Diversity Plus: BE3C Assay for Tissue plasminogen activator (tPA) Biomarker Activity (AID 2283041); settings: primary human bronchial epithelial cells; actives raise or lower the signal;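 for outcome: tPA level quantified by ELISA one day after compound addition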
Outline: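 Gain- or loss-of-signal in tPA, measured by ELISA, derived by bidirectional fitting against DMSO. Cells: human primary bronchial epithelial; read at 24 h after chemical dosing.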

[9] = read-out: serum amyloid A (SAA), SAA1 (gene 6288); test: BSK_CASM3C_SAA: BioMAP Diversity Plus: CASM3C Assay for serum amyloid A (SAA) Biomarker Activity (AID 2283049); settings: primary human coronary artery smooth muscle cells; actives raise or lower the signal;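 note: SAA protein level quantified by ELISA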
[10] = read-out: Thrombomodulin, THBD (gene 7056); test: BSK_CASM3C_Thrombomodulin: BioMAP Diversity Plus: CASM3C Assay for Thrombomodulin Biomarker Activity (AID 2283051); settings: primary human coronary artery smooth muscle cells; actives raise or lower the signal;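 note: thrombomodulin protein level measured by ELISA 24 h after dosing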
[11] = molecular target: Retinoic acid receptor RXR-alpha (Homo sapiens) (UniProt P19793); test: OT_NURR1_NURR1RXRa_0480: Odyssey Thera (OT) 8-hour HEK293T Protein Complementation Assay for Nurr1/retinoid X receptor (RXR) (AID 2283385; active = hit-call score of the fitted dose curve at least 0.9, where 1 is the maximum)
Sequence of Retinoic acid receptor RXR-alpha (Homo sapiens) (P19793 whole entry, looked up, the tested form may be a part): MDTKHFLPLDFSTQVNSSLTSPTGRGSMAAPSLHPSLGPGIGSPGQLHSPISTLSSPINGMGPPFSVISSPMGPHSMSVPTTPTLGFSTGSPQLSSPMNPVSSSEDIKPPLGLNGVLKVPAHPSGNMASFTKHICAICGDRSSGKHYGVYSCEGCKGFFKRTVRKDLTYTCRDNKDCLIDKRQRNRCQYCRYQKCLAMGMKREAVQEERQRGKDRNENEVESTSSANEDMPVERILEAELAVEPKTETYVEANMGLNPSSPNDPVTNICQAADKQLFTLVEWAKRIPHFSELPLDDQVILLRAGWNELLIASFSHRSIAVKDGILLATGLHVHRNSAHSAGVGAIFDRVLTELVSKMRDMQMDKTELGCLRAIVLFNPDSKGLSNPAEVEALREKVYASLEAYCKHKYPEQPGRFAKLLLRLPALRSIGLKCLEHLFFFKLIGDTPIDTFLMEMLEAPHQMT
Outline: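 Interaction of bait and prey reconstitutes a functional reporter, whose fluorescence was measured in HEK293T cells dosed with compound for 8 hours. Signal gain relative to DMSO defined the single endpoint.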

[12] = molecular target: Retinoic acid receptor RXR-alpha (Homo sapiens) (UniProt P19793); test: OT_NURR1_NURR1RXRa_1440: Odyssey Thera (OT) 24-hour HEK293T Protein Complementation Assay for Nurr1/retinoid X receptor (RXR) (AID 2283386; active = hit-call score of the fitted dose curve at least 0.9, where 1 is the maximum)
Outline: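 Steps: fragment-tagged Nurr1 and RXRα expressed in HEK293T; compounds added; after 24 h, complemented reporter quantified by fluorescence intensity; signal increase over DMSO fitted as the single endpoint.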

[13] = ACEA_AR_agonist_AUC_viability: ACEA Biosciences xCELLigence Real-Time Cell Analysis on Androgen Receptor Agonism for Viability (AID 2283775; active = hit-call score of the fitted dose curve at least 0.9, where 1 is the maximum)
Outline: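 22Rv1 cells; impedance growth kinetics; 8-pt 1:4 dilutions from 100 uM top final, ≤0.5% DMSO; n = 2; 80 h read; AUC viability, loss-of-signal vs DMSO.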

[14] = ACEA_AR_antagonist_AUC_viability: ACEA Biosciences xCELLigence Real-Time Cell Analysis on Androgen Receptor Antagonism for Viability (AID 2283776; active = hit-call score of the fitted dose curve at least 0.9, where 1 is the maximum;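 note: 22Rv1 human prostate cancer cells growing on impedance electrode plates; area under impedance growth curve at 80 h after dosing as viability; hits lower the growth signal relative to DMSO meaning cytotoxicity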)
Outline: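 Impedance read-out (RT-CES): area under growth curve at 80 h post-dose, loss of signal scored vs DMSO baseline. 22Rv1 cells; 8-pt 1:4 series, top 100 uM final, ≤0.5% DMSO; biological duplicate.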

[15] = CCTE_Harrill_HTTr_Viability_MCF7: CCTE's 6-hour Cell Viability Assessment for the High-Throughput Transcriptomics (HTTr) Platform, in MCF-7 cells cultured in DMEM + 10% fetal bovine serum, Harrill Lab (AID 2284010)
Outline: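 Read-out is propidium iodide gain of signal by high-content imaging, reflecting membrane integrity loss. Measurements are taken 6 h after dosing, eight concentrations per chemical, with DMSO serving as baseline for bidirectional curve fitting.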

[16] = CCTE_Harrill_HTTr_Apoptosis_MCF7: CCTE's 6-hour Apoptosis Assessment for the High-Throughput Transcriptomics (HTTr) Platform, in MCF-7 cells cultured in DMEM + 10% fetal bovine serum, Harrill Lab (AID 2284011)
Outline: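 Apoptosis in MCF-7 cells grown in DMEM with 10% fetal bovine serum was scored after a six hour exposure by high content imaging of caspase-3/7 activation (CellEvent Caspase 3/7 Green), with DMSO serving as negative control and baseline.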

[17] = molecular target: Estrogen receptor beta (Homo sapiens) (UniProt Q92731); test: OT_ER_ERbERb_1440: Odyssey Thera (OT) 24-hour HEK293T Protein-Complementation Assay for Estrogen Receptor-beta/-beta Homodimer (AID 2283380; active = hit-call score of the fitted dose curve at least 0.9, where 1 is the maximum;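 note: scored as signal increase over DMSO baseline for both agonists and antagonists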)
Sequence of Estrogen receptor beta (Homo sapiens) (Q92731 whole entry, looked up, the tested form may be a part): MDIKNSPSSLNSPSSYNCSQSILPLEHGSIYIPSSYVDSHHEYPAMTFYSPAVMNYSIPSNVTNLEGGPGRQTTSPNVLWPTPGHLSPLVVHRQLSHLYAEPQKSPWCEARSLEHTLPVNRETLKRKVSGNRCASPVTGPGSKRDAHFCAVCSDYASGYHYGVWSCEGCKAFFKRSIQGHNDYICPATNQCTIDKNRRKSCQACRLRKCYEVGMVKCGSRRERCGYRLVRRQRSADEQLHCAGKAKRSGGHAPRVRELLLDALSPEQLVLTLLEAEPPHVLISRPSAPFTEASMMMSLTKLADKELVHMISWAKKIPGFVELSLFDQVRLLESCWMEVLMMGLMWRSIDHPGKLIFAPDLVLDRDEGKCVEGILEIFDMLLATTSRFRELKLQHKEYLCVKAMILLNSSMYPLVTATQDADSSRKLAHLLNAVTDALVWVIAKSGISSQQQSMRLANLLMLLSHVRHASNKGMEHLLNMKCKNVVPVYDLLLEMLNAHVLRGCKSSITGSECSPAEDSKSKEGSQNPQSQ
Outline: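 HEK293T cells stably expressing ER beta LBD (aa 310-547) homodimer fragment-complementation reporter, dosed 24 h. Cells formaldehyde-fixed, Draq5-stained; gain in nuclear (agonist) or nuclear plus cytoplasmic (antagonist) fluorescence versus DMSO read by laser scanning cytometry.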

[18] = ATG_ERE_CIS: Attagene CIS-FACTORIAL HepG2 Assay for Estrogen Response Element (ERE) (AID 2282940); settings: HepG2 ERE cis-reporter, Attagene RNA transcript; actives raise or lower the signal
Outline: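 Readout: reporter mRNA induction by RT-PCR, FAM-labelled primer extension, HpaI digestion and capillary electrophoresis, 24 h after dosing transfected HepG2 cells. Endogenous transcription factors act on cis-element-regulated reporters. Gain or loss fitted against DMSO.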

[19] = molecular target: Bile acid receptor (Homo sapiens) (UniProt Q96RI1); test: ATG_FXR_TRANS: Attagene TRANS-FACTORIAL HepG2 Assay for Farnesoid X Receptor (FXR) (AID 2282979; active = hit-call score of the fitted dose curve at least 0.9, where 1 is the maximum;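 note: hits raise reporter mRNA above DMSO so AC50 marks FXR activation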); settings: HepG2 Attagene TRANS FXR-GAL4 reporter transcription
Sequence of Bile acid receptor (Homo sapiens) (Q96RI1 whole entry, looked up, the tested form may be a part): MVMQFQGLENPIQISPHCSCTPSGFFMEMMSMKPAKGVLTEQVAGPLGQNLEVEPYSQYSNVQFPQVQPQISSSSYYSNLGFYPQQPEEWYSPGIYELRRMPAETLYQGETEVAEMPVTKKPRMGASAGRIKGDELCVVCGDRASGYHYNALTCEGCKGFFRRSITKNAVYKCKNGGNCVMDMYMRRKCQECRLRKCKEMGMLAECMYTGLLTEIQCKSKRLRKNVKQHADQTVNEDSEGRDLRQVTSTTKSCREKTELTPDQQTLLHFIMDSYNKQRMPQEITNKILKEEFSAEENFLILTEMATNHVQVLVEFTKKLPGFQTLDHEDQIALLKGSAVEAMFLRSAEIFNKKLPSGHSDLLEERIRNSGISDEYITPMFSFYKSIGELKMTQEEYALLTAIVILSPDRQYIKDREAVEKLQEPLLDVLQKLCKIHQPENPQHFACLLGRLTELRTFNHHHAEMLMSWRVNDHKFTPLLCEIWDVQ
Outline: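 After 24 h chemical treatment of transfected HepG2 cells, GAL4-UAS reporter transcripts driven by an exogenous FXR-GAL4 fusion were measured by RT-PCR and capillary electrophoresis. Increases over DMSO were fitted.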

[20] = molecular target: Estrogen-related receptor gamma (Homo sapiens) (UniProt P62508); test: ATG_ERRg_TRANS: Attagene TRANS-FACTORIAL HepG2 Assay for human Estrogen-Related Receptor gamma (ERRg) (AID 2282977; active = hit-call score of the fitted dose curve at least 0.9, where 1 is the maximum;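 note: hits increase reporter signal over DMSO so potencies reflect activators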); settings: HepG2 Attagene TRANS reporter, ERRg transactivation
Sequence of Estrogen-related receptor gamma (Homo sapiens) (P62508 whole entry, looked up, the tested form may be a part): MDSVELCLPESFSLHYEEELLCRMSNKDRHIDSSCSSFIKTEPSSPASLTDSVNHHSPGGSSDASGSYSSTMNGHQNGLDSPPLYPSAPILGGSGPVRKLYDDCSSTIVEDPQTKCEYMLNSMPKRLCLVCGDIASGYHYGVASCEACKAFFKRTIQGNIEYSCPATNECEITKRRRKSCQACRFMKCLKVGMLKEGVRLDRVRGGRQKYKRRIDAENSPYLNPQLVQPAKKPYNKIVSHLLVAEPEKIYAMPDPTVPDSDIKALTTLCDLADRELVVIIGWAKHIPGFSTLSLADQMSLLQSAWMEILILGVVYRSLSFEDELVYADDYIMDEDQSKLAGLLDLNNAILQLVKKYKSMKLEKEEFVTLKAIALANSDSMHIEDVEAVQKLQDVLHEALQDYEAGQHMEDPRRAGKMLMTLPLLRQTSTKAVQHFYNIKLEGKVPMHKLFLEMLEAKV
Outline: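 Induction of reporter transcripts through a chimeric NR-Gal4 protein is quantified in transfected human HepG2 liver cells after 24 h chemical exposure, using RT-PCR with capillary electrophoresis detection and DMSO as baseline.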

## O=[N+]([O-])O
[1]
  AC50: 0.433 µM (active)
  outcome: inactive
[2]
  outcome: inactive
[3]
  outcome: inactive
[4]
  outcome: inactive
[5]
  outcome: inactive
[6]
  outcome: inactive
[7]
  outcome: inactive
[8]
  outcome: inactive
[9]
  outcome: inactive
[10]
  outcome: inactive
[11]
  outcome: inactive
[12]
  outcome: inactive
[13]
  outcome: inactive
[14]
  outcome: inactive
[15]
  outcome: inactive
[16]
  outcome: inactive

## CCC1CCC(=O)O1 (centres undefined)
[17]
  outcome: inactive
[12]
  outcome: inactive
[14]
  outcome: inactive

## CCOC(=O)C1OC1(C)c1ccccc1 (centres undefined)
[17]
  AC50: 37.3 µM (active)
[11]
  outcome: inactive
[12]
  outcome: inactive
[13]
  outcome: inactive

## O=P(O)(Oc1ccccc1)Oc1ccccc1
[18]
  outcome: inactive
[19]
  outcome: inactive
[17]
  outcome: inactive
[12]
  outcome: inactive

## C[C@]12CC[C@H](O)C[C@H]1CC[C@@H]1[C@@H]2C[C@@H](O)[C@]2(C)[C@@H](C3=CC(=O)OC3)CC[C@]12O
[20]
  outcome: inactive
[19]
  outcome: inactive

## C[N+](=O)[O-]
[18]
  outcome: inactive
[20]
  outcome: inactive

## O=S(=O)(c1ccccc1)c1ccccc1
[20]
  outcome: inactive
[1]
  outcome: inactive
[2]
  outcome: inactive
[3]
  outcome: inactive
[4]
  outcome: inactive
[5]
  outcome: inactive
[6]
  outcome: inactive
[7]
  outcome: inactive
[8]
  outcome: inactive
[9]
  outcome: inactive
[10]
  outcome: inactive

## C=CC(=O)OCCCCOC(=O)C=C
[18]
  outcome: inactive
[20]
  outcome: inactive

## CC(C)CCCCCCCOP(=O)(Oc1ccccc1)Oc1ccccc1
[18]
  AC50: 27.5 µM (active)
[19]
  outcome: inactive
[1]
  AC50: 20 µM (active)
[2]
  AC50: 20 µM (active)
[3]
  outcome: inactive
[4]
  AC50: 29.1 µM (active)
[5]
  outcome: inactive
[6]
  AC50: 3.97 µM (active)
[7]
  outcome: inactive
[8]
  AC50: 3.21 µM (active)
[9]
  outcome: inactive
[10]
  outcome: inactive

## CCC(Br)(CC)C(=O)NC(N)=O
[19]
  outcome: inactive

## Cl/C=C\CCl
[15]
  outcome: inactive
[16]
  outcome: inactive

## O=C(O)C(Br)Br
[18]
  outcome: inactive
[19]
  outcome: inactive

## C=C(Cl)CCl
[18]
  outcome: inactive

## CC(=O)C=Cc1ccccc1
[17]
  outcome: inactive
[11]
  AC50: 1.12 µM (active)
[12]
  outcome: inactive
[15]
  outcome: inactive
[16]
  outcome: inactive

## CN(C)C(=O)C(c1ccccc1)c1ccccc1
[17]
  outcome: inactive
[11]
  outcome: inactive
[12]
  outcome: inactive
[13]
  outcome: inactive
[14]
  outcome: inactive
[15]
  outcome: inactive
